# Assay results reported in article PMC7862700, “An all-to-all approach to the identification of sequence-specific readers for epigenetic DNA modifications on cytosine”.
# Target: T1, ELK1 (Homo sapiens, UniProt P19419 1-428)
# T1 sequence: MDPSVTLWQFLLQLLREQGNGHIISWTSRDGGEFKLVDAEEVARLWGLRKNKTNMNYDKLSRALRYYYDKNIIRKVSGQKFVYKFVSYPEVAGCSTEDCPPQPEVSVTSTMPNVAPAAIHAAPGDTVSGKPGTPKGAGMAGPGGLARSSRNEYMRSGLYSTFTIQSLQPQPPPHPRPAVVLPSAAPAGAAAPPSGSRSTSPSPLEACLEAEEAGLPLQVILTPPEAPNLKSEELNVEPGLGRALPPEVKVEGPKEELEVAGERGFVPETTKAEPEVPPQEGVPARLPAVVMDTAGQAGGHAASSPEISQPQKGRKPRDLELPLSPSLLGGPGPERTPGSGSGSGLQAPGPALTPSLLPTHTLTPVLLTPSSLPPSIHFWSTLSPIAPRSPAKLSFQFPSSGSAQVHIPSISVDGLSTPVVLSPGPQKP
# Test: DAPPL (digital affinity profiling via proximity ligation, sequencing); 10 mM Tris-HCl pH 7.5, 50 mM NaCl, 1 mM DTT, 4% glycerol, room temperature, 30 min; GST-TFs on glutathione beads, 16-mer random dsDNA library, 0.1% formaldehyde crosslink after washing; high values mean tight binding
# Settings: protein: recombinant; tags: N-terminal GST; dsDNA, one strand shown
# Summary of the method: (§1)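 In yeast, human transcription factors were expressed with a GST fusion, then pulled down on glutathione beads and given DNA barcodes. Pooled with a tag-only sample, they were exposed to 200 nmole of a 16-mer random double-stranded DNA library (Tris/NaCl/DTT/glycerol buffer, room temperature, 30 min), washed, crosslinked with 0.1% formaldehyde, proximity-ligated using BsaI/T4 ligase for 1 h at 37 °C, PCR-amplified and read on an Illumina NextSeq500. Each hexamer's frequency of reads for a factor, divided by the matching frequency for the tag-only sample, gives the binding signal.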
row,Sequence,binding signal
1,CAAAAG,"1.02 fold enrichment (6-mer frequency, TF over GST control)"
2,ACACCG,"1.05 fold enrichment (6-mer frequency, TF over GST control)"
3,TAACGT,"1.02 fold enrichment (6-mer frequency, TF over GST control)"
4,AACGGT,"1.06 fold enrichment (6-mer frequency, TF over GST control)"
5,GTGTTA,"1.02 fold enrichment (6-mer frequency, TF over GST control)"
6,CAAACG,"1.04 fold enrichment (6-mer frequency, TF over GST control)"
7,CAATGA,"1.04 fold enrichment (6-mer frequency, TF over GST control)"
8,CATCAA,"1.01 fold enrichment (6-mer frequency, TF over GST control)"
9,CACCGC,"1.01 fold enrichment (6-mer frequency, TF over GST control)"
10,GATTGC,"1.06 fold enrichment (6-mer frequency, TF over GST control)"
11,GCAACA,"1.03 fold enrichment (6-mer frequency, TF over GST control)"
12,TTGAAG,"1.06 fold enrichment (6-mer frequency, TF over GST control)"
13,CACCTG,"1.06 fold enrichment (6-mer frequency, TF over GST control)"
14,TCATTG,"1.01 fold enrichment (6-mer frequency, TF over GST control)"
15,CCGGCG,"1.09 fold enrichment (6-mer frequency, TF over GST control)"

# Target: T2, GABPA (Homo sapiens, UniProt Q06546 1-454)
# T2 sequence: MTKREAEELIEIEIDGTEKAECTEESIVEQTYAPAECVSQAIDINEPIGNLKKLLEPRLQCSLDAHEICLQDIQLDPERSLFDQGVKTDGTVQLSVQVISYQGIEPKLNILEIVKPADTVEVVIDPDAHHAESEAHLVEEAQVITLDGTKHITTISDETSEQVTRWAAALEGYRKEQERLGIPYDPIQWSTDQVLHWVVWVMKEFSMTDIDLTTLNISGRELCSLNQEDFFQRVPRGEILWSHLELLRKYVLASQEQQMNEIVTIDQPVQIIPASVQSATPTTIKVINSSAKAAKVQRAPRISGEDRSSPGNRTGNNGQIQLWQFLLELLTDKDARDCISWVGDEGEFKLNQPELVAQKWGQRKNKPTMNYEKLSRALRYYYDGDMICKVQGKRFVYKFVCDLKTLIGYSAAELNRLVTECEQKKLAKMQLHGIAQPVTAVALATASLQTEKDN
# Test: as above
# Settings: protein: recombinant; tags: N-terminal GST; dsDNA, one strand shown
# Summary of the method: as §1
row,Sequence,binding signal
1,CAAAAG,"1.04 fold enrichment (6-mer frequency, TF over GST control)"
2,CAAACG,"1.05 fold enrichment (6-mer frequency, TF over GST control)"
3,TCGCGG,"1.07 fold enrichment (6-mer frequency, TF over GST control)"
4,CAATGA,"1.05 fold enrichment (6-mer frequency, TF over GST control)"
5,CATCAA,"1.03 fold enrichment (6-mer frequency, TF over GST control)"
6,CACCGC,"1.06 fold enrichment (6-mer frequency, TF over GST control)"
7,CGCACC,"1.03 fold enrichment (6-mer frequency, TF over GST control)"
8,GCATAC,"1.01 fold enrichment (6-mer frequency, TF over GST control)"
9,GATTGC,"1.04 fold enrichment (6-mer frequency, TF over GST control)"
10,GCAACA,"1.08 fold enrichment (6-mer frequency, TF over GST control)"
11,CACCTG,"1.01 fold enrichment (6-mer frequency, TF over GST control)"
12,TCATTG,"1 fold enrichment (6-mer frequency, TF over GST control)"
13,ATAGAC,"1.04 fold enrichment (6-mer frequency, TF over GST control)"

# Target: T3, ERG (Homo sapiens, UniProt P11308 1-479)
# T3 sequence: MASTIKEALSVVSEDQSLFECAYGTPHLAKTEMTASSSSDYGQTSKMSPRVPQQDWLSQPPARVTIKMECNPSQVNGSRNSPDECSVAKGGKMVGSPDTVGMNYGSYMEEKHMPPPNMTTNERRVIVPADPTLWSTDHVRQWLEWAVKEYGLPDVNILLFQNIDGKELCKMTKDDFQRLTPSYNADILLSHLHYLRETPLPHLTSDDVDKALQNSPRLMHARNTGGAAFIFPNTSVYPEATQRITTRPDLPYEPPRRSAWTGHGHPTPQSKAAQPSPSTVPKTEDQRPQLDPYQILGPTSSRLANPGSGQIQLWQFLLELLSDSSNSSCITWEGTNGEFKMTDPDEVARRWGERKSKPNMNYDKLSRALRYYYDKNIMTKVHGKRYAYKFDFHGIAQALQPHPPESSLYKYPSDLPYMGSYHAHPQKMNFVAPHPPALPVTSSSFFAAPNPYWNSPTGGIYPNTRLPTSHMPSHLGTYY
# Test: as above
# Settings: protein: recombinant; tags: N-terminal GST; dsDNA, one strand shown
# Summary of the method: as §1
row,Sequence,binding signal
1,GCCATT,"1.01 fold enrichment (6-mer frequency, TF over GST control)"
2,ACACCG,"1.13 fold enrichment (6-mer frequency, TF over GST control)"
3,GTGTTA,"1.01 fold enrichment (6-mer frequency, TF over GST control)"
4,CAATGA,"1.03 fold enrichment (6-mer frequency, TF over GST control)"
5,CACCGC,"1.02 fold enrichment (6-mer frequency, TF over GST control)"
6,GATTGC,"1.01 fold enrichment (6-mer frequency, TF over GST control)"
7,TTGAAG,"1.02 fold enrichment (6-mer frequency, TF over GST control)"
8,CACCTG,"1.06 fold enrichment (6-mer frequency, TF over GST control)"
9,CCGGCG,"1.09 fold enrichment (6-mer frequency, TF over GST control)"

# Target: ELF1 (Homo sapiens, UniProt P32519 1-619)
# Sequence (P32519 whole entry): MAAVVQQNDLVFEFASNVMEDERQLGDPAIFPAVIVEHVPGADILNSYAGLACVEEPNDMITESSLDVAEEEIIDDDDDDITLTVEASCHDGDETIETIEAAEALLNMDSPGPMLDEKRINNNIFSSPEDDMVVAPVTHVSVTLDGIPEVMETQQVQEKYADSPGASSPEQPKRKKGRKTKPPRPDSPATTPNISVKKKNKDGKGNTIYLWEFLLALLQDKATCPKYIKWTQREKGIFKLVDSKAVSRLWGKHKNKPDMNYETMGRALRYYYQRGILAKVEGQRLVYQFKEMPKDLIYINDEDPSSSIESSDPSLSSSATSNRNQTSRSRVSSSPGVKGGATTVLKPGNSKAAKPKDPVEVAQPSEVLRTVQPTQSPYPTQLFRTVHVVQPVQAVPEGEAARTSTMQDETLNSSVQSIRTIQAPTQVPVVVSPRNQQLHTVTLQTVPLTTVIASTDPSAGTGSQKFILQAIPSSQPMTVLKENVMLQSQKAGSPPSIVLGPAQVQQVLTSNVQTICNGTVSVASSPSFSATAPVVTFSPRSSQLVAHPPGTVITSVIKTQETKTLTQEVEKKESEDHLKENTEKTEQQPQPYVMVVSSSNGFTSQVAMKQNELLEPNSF
# Test: as above
# Settings: protein: recombinant; tags: N-terminal GST; dsDNA, one strand shown
# Summary of the method: as §1
row,Sequence,binding signal
1,CAAAAG,"1.01 fold enrichment (6-mer frequency, TF over GST control)"
2,GCCAAC,"1.01 fold enrichment (6-mer frequency, TF over GST control)"
3,TAACGT,"1.01 fold enrichment (6-mer frequency, TF over GST control)"
4,CAAACG,"1.04 fold enrichment (6-mer frequency, TF over GST control)"
5,TCGCGG,"1.02 fold enrichment (6-mer frequency, TF over GST control)"
6,CAATGA,"1.06 fold enrichment (6-mer frequency, TF over GST control)"
7,CATCAA,"1.03 fold enrichment (6-mer frequency, TF over GST control)"
8,CACCGC,"1.04 fold enrichment (6-mer frequency, TF over GST control)"
